# From PubChem BioAssay
# Active and inactive are the calls of the source. Unless noted, no rule for the calls is given here.
# What was measured:
# [1] = compound effects on lung adenocarcinoma cell viability – A549, calcein-AM fluorescence, 48 h, basal, profiling panel (AID 1162); conditions: higher = more signal; also: test concentration not given here
# [2] = compound effects on differentiated 3T3-L1 adipocyte viability – cell-based, 3T3-L1 adipocytes, calcein-AM fluorescence, 48 h, basal, profiling panel (AID 1163); conditions: 3T3-L1 adipocytes viability, higher = more signal; also: test concentration not given here
# [3] = compound effects on hepatocellular carcinoma cell viability – HepG2, calcein-AM fluorescence, 48 h, basal, profiling panel (AID 1164); conditions: higher = more signal; also: test concentration not given here
# [4] = compound effects on multiple myeloma cell viability – MM1S, calcein-AM fluorescence, 48 h, basal, profiling panel (AID 1165); conditions: higher = more signal; also: test concentration not given here
# [5] = calcein-AM signal in unstimulated myeloma cells – cell-based, calcein-AM fluorescence, 48 h, PK04 Diversity Set, profiling panel (AID 1166); conditions: RPMI8226 myeloma viability, higher = more signal;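 also: cells grown under basal conditions without added stimulus; test concentration not given here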
# [6] = JC-1 mitochondrial signal, unstimulated HepG2 cells – cell-based, JC-1 fluorescence, 24 h, 100 nL compound, profiling panel (AID 1167); conditions: HepG2 mitochondrial potential, higher = more signal; also: test concentration not given here
# [7] = JC-1 mitochondrial signal, unstimulated adipocytes – cell-based, JC-1 fluorescence, 3T3-L1 adipocytes, 24 h, 100 nL compound, profiling panel (AID 1168); conditions: JC-1 mitochondrial fluorescence, higher = more signal, called active from +8 up or from −8 down; also: test concentration not given here
# [8] = JC-1 mitochondrial signal, unstimulated myeloma cells – cell-based, JC-1 fluorescence, RPMI8226, 24 h, 100 nL compound, profiling panel (AID 1169); conditions: JC-1 mitochondrial potential fluorescence, higher = more signal; also: test concentration not given here
# [9] = JC-1 mitochondrial signal, unstimulated MM1S myeloma – cell-based, JC-1 fluorescence, 24 h, 100 nL compound, profiling panel (AID 1170); conditions: MM1S mitochondrial potential, higher = more signal; also: test concentration not given here
# [10] = resazurin metabolic signal in A549 cells – cell-based, resazurin fluorescence, 24 h, PK04 Diversity Set, profiling panel (AID 1171); conditions: A549 viability, higher = more signal, called active from +8 up or from −8 down; also: test concentration not given here
# [11] = resazurin metabolic signal in HepG2 cells – cell-based, resazurin fluorescence, 24 h, PK04 Diversity Set, profiling panel (AID 1172); conditions: HepG2 viability, higher = more signal; also: test concentration not given here
# [12] = budding yeast growth changes without added modifier – OD600, strain BY4716, 24 h, basal condition, primary screen (AID 1173); conditions: S. cerevisiae BY4716 growth, OD600, 24 h; higher = more signal, called active from +8 up or from −8 down
# [13] = viability profiling in MM1S myeloma cells – cell-based, resazurin fluorescence, basal, 24 h, PK04 Diversity Set, profiling panel (AID 1174); conditions: higher = more signal, called active from +8 up or from −8 down; also: test concentration not given here
# [14] = target: Dihydroorotate dehydrogenase (quinone), mitochondrial (Plasmodium falciparum (isolate 3D7)) (UniProt Q08210); experiment: inhibition of P. falciparum DHODH – biochemical, C-terminal His tag, absorbance 600 nm, primary screen (AID 1175); conditions: PfDHODH enzyme, DCIP absorbance 600 nm; higher = more signal, called active from +8 up or from −8 down;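 also: recombinant parasite enzyme with a five histidine tag at its C terminus; test concentration not given here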
# [15] = inhibition of PAO1 biofilm formation – strain PAO1, LB-PBS medium, absorbance 600 nm, primary screen (AID 1176); also: test concentration not given here; conditions: P. aeruginosa PAO1 growth/biofilm, A600, 12 h; higher = more signal
# [16] = growth modulation of vineyard yeast isolate – strain RM11-1a, OD600, basal, 24 h, primary screen (AID 1177);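 also: cultures grown under basal conditions with no added stressor; test concentration not given here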; conditions: S. cerevisiae RM11-1a growth, OD600, 24 h; higher = more signal, called active from +8 up or from −8 down
# [17] = growth of efflux-deficient E. coli DRC39 – strain DRC39, OD650, 24 h, E. coli filamentation inducers, primary screen (AID 1178);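 also: growth measured as culture turbidity by optical density at 650 nm; test concentration not given here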; conditions: E. coli DRC39 acrAB, higher = more signal, called active from +8 up or from −8 down
# [18] = growth of efflux-deficient E. coli DRC39 – strain DRC39, OD650, 48 h, E. coli filamentation inducers, primary screen (AID 1179);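 also: screen aims at cell division blockers that make cells filament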; conditions: E. coli DRC39 delta-acrAB growth, higher = more signal, called active from +8 up or from −8 down
# [19] = viability profiling in RPMI8226 myeloma cells – cell-based, resazurin fluorescence, basal, 24 h, PK04 Diversity Set, profiling panel (AID 1180); conditions: higher = more signal;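 also: RPMI8826 multiple myeloma cell line at 5000 cells per well; test concentration not given here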
# [20] = target: E3 ubiquitin-protein ligase XIAP (Homo sapiens) (UniProt P98170); experiment: small molecules binding XIAP protein – biophysical, small-molecule microarray, fluorescence 635 nm, primary screen (AID 1181); conditions: higher = more signal;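 also: score merges 667 nm emission and signal to noise over triplicate slides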
# Chain of E3 ubiquitin-protein ligase XIAP (Homo sapiens) (P98170 whole entry, looked up): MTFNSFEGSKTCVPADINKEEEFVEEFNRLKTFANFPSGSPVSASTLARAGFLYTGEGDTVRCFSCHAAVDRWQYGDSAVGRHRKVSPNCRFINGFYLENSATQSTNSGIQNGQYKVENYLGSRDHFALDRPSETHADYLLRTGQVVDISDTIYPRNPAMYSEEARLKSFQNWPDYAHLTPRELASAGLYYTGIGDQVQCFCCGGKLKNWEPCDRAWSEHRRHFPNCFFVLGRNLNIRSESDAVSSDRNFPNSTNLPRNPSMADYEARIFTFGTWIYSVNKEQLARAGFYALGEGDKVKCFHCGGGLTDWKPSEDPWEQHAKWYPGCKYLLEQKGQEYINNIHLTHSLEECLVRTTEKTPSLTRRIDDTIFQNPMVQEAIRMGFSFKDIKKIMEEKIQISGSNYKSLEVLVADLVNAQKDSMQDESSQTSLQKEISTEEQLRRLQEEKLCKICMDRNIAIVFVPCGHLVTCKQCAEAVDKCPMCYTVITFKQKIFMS
# Chain of Dihydroorotate dehydrogenase (quinone), mitochondrial (Plasmodium falciparum (isolate 3D7)) (Q08210 whole entry, looked up): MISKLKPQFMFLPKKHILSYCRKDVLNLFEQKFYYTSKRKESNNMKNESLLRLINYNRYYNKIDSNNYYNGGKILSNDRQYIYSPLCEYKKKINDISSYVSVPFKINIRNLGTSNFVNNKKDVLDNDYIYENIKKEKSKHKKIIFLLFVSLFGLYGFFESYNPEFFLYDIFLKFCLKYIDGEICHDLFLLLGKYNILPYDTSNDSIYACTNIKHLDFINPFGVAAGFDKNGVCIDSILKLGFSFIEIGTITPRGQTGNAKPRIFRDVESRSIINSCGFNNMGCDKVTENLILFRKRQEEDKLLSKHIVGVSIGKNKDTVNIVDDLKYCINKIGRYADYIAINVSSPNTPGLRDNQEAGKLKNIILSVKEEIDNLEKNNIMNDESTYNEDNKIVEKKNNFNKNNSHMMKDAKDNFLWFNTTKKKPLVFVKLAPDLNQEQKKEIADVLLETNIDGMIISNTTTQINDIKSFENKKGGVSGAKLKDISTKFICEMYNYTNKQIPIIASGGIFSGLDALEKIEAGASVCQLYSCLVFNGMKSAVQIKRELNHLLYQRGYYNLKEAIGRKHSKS
Compound,z-score [1],z-score [2],z-score [3],z-score [4],z-score [5],z-score [6],z-score [7],z-score [8],z-score [9],z-score [10],z-score [11],z-score [12],z-score [13],composite z-score [14],z-score [15],z-score [16],z-score [17],z-score [18],z-score [19],composite z-score [20]
CCOC(=O)CCN1C(=O)[C@H]2[C@H]3[C@H](O)[C@H](O)CC(=NOCC(C)C)[C@H]3CC[C@H]2C1=O,0.0183,0.179,-0.268,0.324,-0.75,0.364,0.295 (inactive),-0.324,-1.03,-0.86 (inactive),-0.823,0.265 (inactive),-0.662 (inactive),-1.19 (inactive),0.246 (inactive),0.628 (inactive),0.692 (inactive),0.686 (inactive),-0.876,-0.22
COCCNC(=O)OCC1CCCC2(CC(OC(=O)NCc3ccc4c(c3)OCO4)CC(CCC(=O)N[C@@H](C)C(=O)OC)O2)O1 (stereo not given in full),0.122,-0.0741,-1.29,0.463,-2.51,-0.802,-0.628 (inactive),0.934,-0.318,1.66 (inactive),0.752,-0.433 (inactive),-0.0741 (inactive),0.209 (inactive),-0.282 (inactive),0.715 (inactive),0.311 (inactive),-0.49 (inactive),0.528,-0.173
O=C1[C@H]2[C@H]3[C@H](O)[C@H](O)CC(=NOC[C@@H](O)COCc4ccco4)[C@H]3CC[C@H]2C(=O)N1C[C@@H]1CCCO1,-0.0501,-1.11,-1.22,0.313,-0.907,-0.809,-0.605 (inactive),-0.271,-0.278,0.622 (inactive),0.639,0.0107 (inactive),-0.324 (inactive),-0.199 (inactive),0.07 (inactive),-0.0915 (inactive),-0.481 (inactive),-0.467 (inactive),0.15,-0.217
C[C@@H]1C=CCC(=O)OC[C@H]2O[C@@H](C=C[C@@H]2O)[C@H](C)C=CCC(=O)OC1,0.164,-0.0309,1.37,0.35,0.72,0.909,1.27 (inactive),-0.0914,1.21,-0.976 (inactive),-0.444,-1.03 (inactive),0.324 (inactive),-0.793 (inactive),0.565 (inactive),-2.26 (inactive),0.577 (inactive),0.205 (inactive),-0.667,-0.0826
Cc1ccc(S(=O)(=O)N[C@H]2COC(=O)CC=C[C@@H](C)COC(=O)CC=C[C@@H]2C)cc1,0.409,-0.203,0.0995,0.0438,0.219,0.247,-0.393 (inactive),-0.0798,-0.197,0.258 (inactive),-0.118,-0.603 (inactive),0.186 (inactive),-0.765 (inactive),-0.319 (inactive),0.313 (inactive),0.0613 (inactive),-0.0105 (inactive),0.108,-0.239
CC(C)CCN1CCc2nc(COc3ccccc3)c3c(c2C1)CO[C@@H](C)C3,-0.304,-0.225,0.665,0.246,-0.396,1.66,-0.000112 (inactive),-0.724,1.09,-0.0622 (inactive),-0.226,-0.83 (inactive),0.291 (inactive),0.0368 (inactive),0.462 (inactive),0.288 (inactive),1.1 (inactive),-0.341 (inactive),0.327,-0.161
CCOC(=O)[C@H](Cc1ccccc1)NC(=O)OC1CC(CCC2CC(CC)=NO2)OC2(CCCC(COC(=O)NCCC(C)C)O2)C1 (stereo not given in full),-0.0093,-1.14,-1.1,-3.44,-3.72,-0.0294,0.513 (inactive),-0.462,-1.22,0.453 (inactive),0.239,0.633 (inactive),0.264 (inactive),-0.133 (inactive),0.226 (inactive),0.136 (inactive),0.347 (inactive),0.205 (inactive),0.65,-0.22
C[C@@H](c1ccccc1)N1C(=O)[C@H]2[C@H]3[C@H](O)[C@H](O)CC(=O)[C@H]3CC[C@H]2C1=O,0.614,0.205,0.92,0.358,-0.094,0.311,1.27 (inactive),-0.826,1.05,0.288 (inactive),-0.137,-0.491 (inactive),0.162 (inactive),-0.736 (inactive),0.128 (inactive),-0.218 (inactive),0.366 (inactive),0.53 (inactive),0.033,0.0641
CCOC(=O)[C@H](Cc1ccccc1)NC(=O)CCC1CC(OC(=O)NCc2cccc3ccccc23)CC2(CCCC(COC(=O)NCc3cccc(C(F)(F)F)c3)O2)O1 (stereo not given in full),1.84,-0.244,1.14,-0.709,0.607,3.94,0.918 (inactive),-0.284,-0.868,-0.106 (inactive),-0.256,-0.168 (inactive),0.415 (inactive),-0.873 (inactive),0.675 (inactive),0.473 (inactive),0.213 (inactive),-0.215 (inactive),-0.573,0.158
